“And” between values parts separate entries of the source, which are not always exact repeats. Equal values may be shown once. Inconclusive results are not listed. The source holds several records for some structures; these can differ, active in one and inactive in another. The source made the active and inactive calls. Calls follow the shape of the dose curve; as a rule, active = well fitted curve in the direction sought with a large enough effect; inconclusive = small, poorly fitted or top-dose-only effect, or another doubt; inactive = no such curve, though single readings can be large; an effect the other way counts as inactive or inconclusive.
Legend:
[1] = Viability qHTS for spleen associated tyrosine kinase inhibitor (SYKi) naive MV4-11 cells (AID 1963823); also: nearly all actives have a fitted effect of over 40% in size
Procedure, shortened: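 In this viability screen, compounds acted on SYK inhibitor naive MV4-11 cells for three days (72 hr, 37 C). Remaining viable cells were measured by CellTiter-Glo luminescence following a 10 min room-temperature development.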

[2] = Viability qHTS for spleen associated tyrosine kinase inhibitor (SYKi) drug resistant MV4-11 cells (AID 1963824); also: nearly all actives have a fitted effect of over 35% in size
Procedure, shortened: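 SYK-inhibitor-resistant MV4-11 AML cells were seeded at 500 per well onto compound and cultured 72 hours (37 °C, 5% CO2). CellTiter-Glo was then added, and after 10 min at room temperature, luminescence gave viability.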

[3] = Quantitative highthroughput screen to assess conditional lethalithy of NOMO1 cells grown in Human Plasma-Like Medium with dialyzed fetal bovine serum (HPLM+ds) (AID 1963878); also: nearly all actives have a fitted effect of over 35% in size;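 as to Viability: 100% = DMSO wells and 0% = empty wells on each plate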
Procedure, shortened: (§1)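 Each medium arm—HPLM with 10% dialyzed FBS, or RPMI1640 with 5 mM glucose and 10% untreated or dialyzed FBS—was screened against an 11-point, 3-fold compound titration for 48 h at 37 °C, with CellTiter-Glo luminescence as endpoint.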

[4] = Quantitative highthroughput screen to assess conditional lethalithy of P12 Ichikawa cells grown in Human Plasma-Like Medium with dialyzed fetal bovine serum (HPLM+ds) (AID 1963879); settings: Potency: viability; also: nearly all actives have a fitted effect of over 35% in size; as to Viability: series mostly up to about 46 µM
Procedure, shortened: as §1

[5] = Quantitative highthroughput screen to assess conditional lethalithy of P12 Ichikawa cells grown in RPMI1640 with dialyzed fetal bovine serum (RPMI+ds) (AID 1963880); settings: Potency: P12-Ichikawa viability; also: nearly all actives have a fitted effect of over 35% in size;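 as to Viability: 100% = DMSO wells and 0% = empty wells on each plate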
Procedure, shortened: as §1

[6] = Quantitative highthroughput screen to assess conditional lethalithy of SEM cells grown in Human Plasma-Like Medium with dialyzed fetal bovine serum (HPLM+ds) (AID 1963882); also: nearly all actives have a fitted effect of over 35% in size; as to Viability: series mostly up to about 46 µM
Procedure, shortened: as §1

[7] = Quantitative highthroughput screen to assess conditional lethalithy of SEM cells grown in RPMI1640 with unreated serum (RPMI+s) (AID 1963883); also: nearly all actives have a fitted effect of over 35% in size;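 as to Viability: 100% = DMSO wells and 0% = empty wells without cells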
Procedure, shortened: as §1

[8] = Cellular viability qHTS for adrenocortical cancer (ACC) cell line SW-13 (AID 1963989); settings: SW-13 ACC cells viability, CellTiter-Glo, 48 h; activity (max response): stronger effect = lower value; also: nearly all actives have a fitted effect of over 65% in size;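 as to activity (max response): cells grown in serum-free medium with ITS supplement; % is scaled to controls: 0 for no effect and ±100 for the full control effect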
Procedure, shortened: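 Luminescent ATP read-out (CellTiter-Glo, 20 min at room temperature) measured metabolically competent SW-13 cells after 48 h compound treatment. Final concentrations spanned up to 46 uM; bortezomib served as positive control.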

[9] = Cellular viability qHTS for adrenocortical cancer (ACC) cell line NCI-H295R (AID 1963990); also: nearly all actives have a fitted effect of over 60% in size
Procedure, shortened: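 IC50 and maximal efficacy derive from four-parameter logistic modelling of titration curves, with reads scaled between DMSO-only wells (0%) and doxorubicin hydrochloride (100% inhibition). Compounds spanned up to 46 uM over 48 h.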

[10] = Quantitative highthroughput screen to assess conditional lethalithy of SEM cells grown in RPMI1640 with dialyzed fetal bovine serum (RPMI+ds) (AID 1963884); also: nearly all actives have a fitted effect of over 35% in size;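 as to Viability: series mostly up to about 46 µM; 100% = DMSO control wells and 0% = empty wells without cells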
Procedure, shortened: as §1

[11] = Quantitative highthroughput screen to assess conditional lethalithy of NOMO1 cells grown in RPMI1640 with dialyzed fetal bovine serum (RPMI+ds) (AID 1963877); also: nearly all actives have a fitted effect of over 30% in size;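 as to Viability: series mostly up to about 46 µM; 100% = DMSO control wells and 0% = empty wells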
Procedure, shortened: as §1

[12] = Quantitative highthroughput screen to assess conditional lethalithy of P12 Ichikawa cells grown in RPMI1640 with untreated serum (RPMI+s) (AID 1963881); settings: Potency: viability; also: nearly all actives have a fitted effect of over 35% in size;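 as to Viability: series mostly up to about 46 µM; 100% = DMSO wells and 0% = empty wells without cells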
Procedure, shortened: as §1
Potency is read from the fitted curve at half-maximal effect.

Structure (SMILES) | Potency [1] | Potency [2] | Potency [3] | Potency [4] | Potency [5] | Potency [6] | Potency [7] | Potency [8] | Potency [9] | Potency [10] | activity (max response) [8] | Potency [11] | Potency [12]
COc1ccc(-c2ccc3ncc4c(c3c2)n(-c2ccc(N3CCNCC3)c(C(F)(F)F)c2)c(=O)n4C)cn1 | 0.0263 µM (active) | 13 nM (active) and 16.4 nM (active) and 29.5 nM (active) | 0.148 µM (active) | 1.05 µM (active) | 0.187 µM (active) | 0.0743 µM (active) | 0.0209 µM (active) | 0.316 µM (active) | 0.126 µM (active) | – | – | – | –
Cc1cn([C@@H]2O[C@H](CO)[C@@H](O)[C@H]2F)c(=O)[nH]c1=O | inactive | inactive | inactive | inactive | – | inactive | inactive | – | inactive | inactive | 7.23% (inactive) | – | –
Cc1cn(CCN2CCN(c3ccccc3-c3cc(C#N)cc(C(=O)NCCCN4CCCC4)c3)CC2)c2ccccc12 | 3.72 µM (active) | 3.66 µM (active) and 3.32 µM (active) | – | 8.31 µM (active) | 7.41 µM (active) | 6.6 µM (active) | 13.2 µM (active) | 22.4 µM (active) | 5.62 µM (active) | – | – | 10.5 µM (active) | 8.31 µM (active)
Cn1c(Nc2ccc(C(F)(F)F)cc2)nc2cc(Oc3ccnc(-c4ncc(C(F)(F)F)[nH]4)c3)ccc21 | 2.91 µM (active) | 1.3 µM (active) | – | – | 18.7 µM (active) | 9.35 µM (active) | 4.69 µM (active) | – | inactive | – | -8.43% (inactive) | 23.5 µM (active) | 14.8 µM (active)
CS(=O)(=O)c1cccc(CNc2nc(Nc3ccc4c(c3)CCC(=O)N4)ncc2C(F)(F)F)c1 | 0.105 µM (active) | 0.164 µM (active) | – | – | – | 8.33 µM (active) | 5.26 µM (active) | – | – | 6.62 µM (active) | – | 18.7 µM (active) | –
CCCCc1oc2ccccc2c1C(=O)c1cc(I)c(OCCN(CC)CC)c(I)c1 | 18.8 µM (active) and 16.6 µM (active) | 23.7 µM (active) and 18.6 µM (active) | – | – | inactive | inactive | inactive | 31.6 µM (active) | 22.4 µM (active) | inactive | – | 20.9 µM (active) | inactive
Cc1nn(C)c(COc2ccc(N3CCN(S(=O)(=O)N(C)C)CC3)cc2)c1-c1cccc2c(CCCOc3cccc4ccccc34)c(C(=O)O)n(CCN3CCOCC3)c12 | 7.42 µM (active) and inactive | 6.61 µM (active) and inactive | – | – | – | – | – | – | inactive | – | -16.3% (inactive) | inactive | –
COc1cc(NCc2ccc3nc(N)nc(N)c3c2C)cc(OC)c1OC | 1.05 µM (active) | 42.2 nM (active) and 1.05 µM (active) | – | 2.35 µM (active) | – | – | – | 10.3 nM (active) and 1.12 µM (active) | 14.6 nM (active) and 2.82 µM (active) | – | – | 10.5 µM (active) | 18.7 µM (active)
c1cnc2cc3c(cc2n1)C1CNCC3C1 | inactive | inactive | inactive | inactive | inactive | inactive | inactive | – | inactive | inactive | 7.13% (inactive) and 6.77% (inactive) | – | inactive
C[C@@H]1C[C@H]2[C@@H]3CCC4=CC(=O)C=C[C@]4(C)[C@@]3(Cl)[C@@H](O)C[C@]2(C)[C@@]1(OC(=O)c1ccco1)C(=O)CCl | 16.8 µM (active) and 8.33 µM (active) | 8.41 µM (active) and 4.68 µM (active) | – | – | – | inactive | inactive | – | – | inactive | – | 6.62 µM (active) | –
C1CCC(C(CC2CCCCN2)C2CCCCC2)CC1 (centres undefined) | 2.95 µM (active) | 2.95 µM (active) | – | – | – | 14.8 µM (active) | 11.8 µM (active) | – | 7.08 µM (active) | – | – | 23.5 µM (active) | –
O=C(CN1C(=O)C2(CCCC2)NC[C@H]1c1cc(F)cc(F)c1)Nc1ccc2c(c1)C[C@@]1(C2)C(=O)Nc2ncccc21 | inactive | 18.6 µM (active) | 20.9 µM (active) | inactive | inactive | inactive | inactive | – | inactive | inactive | -4.31% (inactive) | – | inactive
CN(C)CCCN=c1c2ccccc2n(C)c2[nH]c(=O)n(C)c(=O)c12 | 5.9 µM (active) | 8.33 µM (active) | – | 26.4 µM (active) | 18.7 µM (active) | 11.8 µM (active) | – | 25.1 µM (active) | 28.2 µM (active) | 9.35 µM (active) | – | 20.9 µM (active) | 18.7 µM (active)

From PubChem BioAssay (NCATS)
